# An excerpt weighted towards active compounds, which were near 13% of everything screened.
# HCV inh: inhibitors of hepatitis C virus infection | Potency, µM (highest dose often 41.8 µM), inactives show at the top dose activity change, negative = inhibition, usual class: inhibitors | AID 651820 | Huh7.5.1 HCVcc-Cre infection, luciferase reporter, 44 h | hit rate 3.4% among 340,000; active = well fitted inhibition curve with a large enough effect; inconclusive = small, poorly fitted or top-dose-only effect, or another doubt; inactive = no such curve, though single readings can be large or run the other way; also: potency is read from the fitted curve at half-maximal effect; % is scaled to controls: 0 for no effect and ±100 for the full control effect
#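 Luciferase read-out (15 sec integration) after a 15 min room-temperature substrate step quantifies HCVcc-Cre infection. Cells, 1,000 per well, had compound added 4 h post-plating, then virus at ~0.5 moi, and were cultured 44 h.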
# CHX counter: counter-screen hit for Shiga toxin inhibitors, cycloheximide | cell reporter, cycloheximide protein synthesis inhibition counterscreen | max response, % | hit rate 12% among 300,000; in the data active = max response mostly above about 13%, no sharp cut-off; inactive = mostly below about 14%; also: read at 38.3 µM for the half of the compounds with a filed dose; 0% is about no effect
# Shiga inhibitor: blocks Shiga toxin action in Vero cells. hit rate 9.2% among 290,000. inhibition, % at 38.7 µM. Vero cells, Shiga toxin protein synthesis inhibition reporter. AID 2315; in the data active = inhibition mostly above about 28%, no sharp cut-off; inactive = mostly below about 43%; also: 0% is about no effect
# FMDV inh: foot and mouth disease virus antiviral activity | hit rate 1.2% among 410,000 | FMDV antiviral cell-based qHTS | Potency, µM (highest dose often 57.9 µM), inactives show at the highest dose activity change, negative = inhibition, most hits filed as inhibitors; calls by dose curve; tested in HEK293T cells; also: read-out not given here; potency is read from the fitted curve at half-maximal effect; % is scaled to controls: 0 for no effect and ±100 for the full control effect; nearly all actives have a fitted effect of over 45% in size
# Marburg entry inh: blocks Marburg virus binding to or entry into cells. Marburg virus pseudotyped entry inhibition, cell reporter. Potency, µM (highest dose often 37.8 µM), inactives show at the top dose activity change, negative = inhibition, most hits filed as inhibitors. hit rate 1.8% among 300,000. AID 540276; calls by dose curve; tested in HEK293 cells; also: potency is read from the fitted curve at half-maximal effect; % is scaled to controls: 0 for no effect and ±100 for the full control effect
# Lassa entry inh: blocks Lassa virus binding to or entry into cells | Potency, µM (highest dose often 37.9 µM), without a hit: at the top dose activity change, negative = inhibition, hits mostly inhibitors | Lassa virus pseudotype entry inhibition, cell reporter | hit rate 1.2% among 300,000 | AID 540256; calls by dose curve; tested in HEK293 cells; also: potency is read from the fitted curve at half-maximal effect; % is scaled to controls: 0 for no effect and ±100 for the full control effect; nearly all actives have a fitted effect of over 50% in size
# Active calls of the source: *; ? = inconclusive; · = no result shown; [ ] = remark or other dose.
SMILES,HCV inh,CHX counter,Shiga inhibitor,FMDV inh,Marburg entry inh,Lassa entry inh
CC(=O)Nc1cccc(NC(=O)c2ccc3c(c2)CCN3S(=O)(=O)c2ccccc2)c1,?,-1,-2,-16%,?,-19%[46.1 µM]
COc1ccc(-c2nnc(SCC(=O)Nc3nncs3)o2)cc1,-6%,11,22,27%,1%[46.1 µM],-4%
COC(=O)c1sccc1-c1ccc(C(=O)Nc2cccnc2)o1,?,39*,127*,0%,?,0%
COc1ccc(N2C(=O)c3ccccc3NC2c2ccccc2O)cc1 (configuration not stated),4%,43*,57*,16%,·,·
Cn1c(N)c(C(=O)CN2CCN(S(=O)(=O)c3ccccc3C#N)CC2)c(=O)n(C)c1=O,·,·,·,11%,·,·
CC(C)CNS(=O)(=O)c1ccc(CCC(=O)NC2CCCCC2)cc1,4%,·,·,2%,-9%[46.1 µM],-2%
C=CC[C@@H](CC(=O)N(CCO)Cc1ccccc1)C(=O)N[C@H](COC(=O)[C@@H](CC=C)Cc1ccc(F)cc1)c1ccccc1,11µM*,·,·,?,·,·
O=C(NCc1ccco1)c1ccc(-c2ccccc2Cl)o1,14%,43*,49,28%,-11%[46.1 µM],?
Cc1ccc(S(=O)(=O)Nc2ccccc2N2CCCCC2)cc1,?,·,·,-12%,·,·
COc1ccc(/C=N/OCC(=O)N(Cc2ccc(OC)cc2)c2ccccc2C(=O)O)cc1,13%,1,-11,46%,6%,2%
COc1ccc(-c2ccc(SCC(=O)NCc3ccco3)nn2)cc1,9%,17*,57*,0%,-14%,?
COc1cc2c(cc1NC(=O)COC(=O)[C@@H](NC(=O)c1ccccc1F)C(C)C)oc1ccccc12,?,8,-2,2%,-21%,13%
CC(C)CN(C)C(=O)CCc1nnc(Cc2cccc(C(F)(F)F)c2)o1,0%,47*,109*,27%,1%[46.1 µM],19%[46.1 µM]
CCc1nnc2cccc(Cl)n12,15%,-5,7,-5%,2%,-14%
O=C(Nc1ccc(S(=O)(=O)NCc2ccco2)cc1)c1cccc(F)c1,-21%,18,37*,38%,-13%,-1%
CC1CC(C)CN(C(=O)c2ccc(N3CC4CC(C3)c3cccc(=O)n3C4)c([N+](=O)[O-])c2)C1 (configuration not stated),1%,-3,-11,-25%,-13%,?
O=C(CSc1nc2ccccc2n1CC(=O)N1CCCC1)NCc1ccc2c(c1)OCO2,12%,5,15,·,?,12%
O=C(Nc1ccc2c(c1)OCCO2)C1CCN(C(=O)c2ccc(Br)cc2)CC1,-20%,18*,41,26%,11%,30%
COC(=O)[C@H]1C[C@H](OC(=O)NC2CC2)[C@@]2(O)CN(S(=O)(=O)c3ccc(C)cc3)CC2[C@H]1C(=O)OC (some centres not stated),·,·,·,0%,·,·
CCn1c(COc2ccc(OC)cc2)nc2ccccc21,7%,50*,80*,23%,-6%,2%
O=C(Nc1ccc2oc(-c3ccncc3)nc2c1)c1ccc([N+](=O)[O-])o1,10µM*,32*,53*,8%,?,-26%[46.1 µM]
C=CCc1c(C)[nH]c2ccc(C)cc2c1=O,-5%,31*,70*,21%,8%,20%
O=[N+]([O-])c1ccc(O)c(C2=NNC(c3ccccc3F)C2)c1 (configuration not stated),?,40*,84*,?,?,?
Cc1ccccc1CN1Cc2cnnn2-c2ccccc2C1C#N (configuration not stated),?,·,·,13µM*,·,·
CC(Oc1ccc(Cl)cc1Cl)C(=O)Nc1ncccn1 (configuration not stated),3%,22*,41,32%,4%,?
SMILES,HCV inh,CHX counter,Shiga inhibitor,FMDV inh,Marburg entry inh,Lassa entry inh
Cc1ccc(NC(=O)CN2CCCC2)cc1Br,-22%,7,6,-2%,?,18%[46.1 µM]
Nc1nc(SCC(=O)NCCOCCO)nc2sc3c(c12)CCCC3,20%,6,33,19%,2%[14.2 µM],-12%
CCCc1cc(C(=O)Nc2sc(C)c(CC)c2C#N)no1,-28%,13*,40,23%,·,·
CCn1cc(C(=O)NCCCN2CCCC2)c(=O)c2cc(S(=O)(=O)N3CCc4ccccc4C3)ccc21,14µM*,-3,-8,-10%,?,-19%
O=C(CN1CCOCC1)c1ccc(Br)cc1,20%,6,7,3%,-2%[46.1 µM],-4%[46.1 µM]
O=c1[nH]oc2cc(Cl)ccc12,4%,1,23,-27%,·,·
O=c1c2oc3ccccc3c2n(Cc2ccc(F)cc2)c(=O)n1Cc1ccco1,·,·,·,?,·,9%[46.1 µM]
CCOC(=O)c1c(C=O)c2sc(C)cc2n1C,0%,22*,59,12%,26%[46.1 µM],4%
Cc1nnc(SCC(=O)Nc2ccc(Oc3ccccc3)cc2)n1N,17%,0,-17,24%,17%,-16%
CCCCOc1ccc(/C=C/C(=O)OCC(=O)N2CC(=O)Nc3ccccc32)cc1OCC,7.9µM*,10,5,13µM*,-8%,-24%
COc1ccc(NC(=O)CCC(=O)N/N=C/c2cccnc2)cc1,1%,-9,14,-12%,·,·
COc1ccc(C2=NOC(CNC(=O)c3ccccc3Br)C2)c(OC)c1 (configuration not stated),-25%,2,-3,-3%,·,·
O=C(c1ccc(Cl)cc1)C1CCCN(Cc2cccn2-c2ccccn2)C1 (configuration not stated),-28%,-3,-3,-7%,4µM*,?
COc1cc(C)nc(Oc2ccc(=O)[nH]n2)n1,18%,22*,42,-20%,?,6%
CCN(CC)c1ccc(-n2c(C)cc(C=O)c2C)cc1,?,-3,24,?,?,?
Cc1cc(C)c(C#N)c(SCC(=O)c2cccs2)n1,-13%,19*,61*,39%,14%,3%
Cc1ccc(C(=O)Nc2ccncc2)c(C)c1,?,8.9*,18,-1%,-9%,-25%
CN1CCN(C(=O)c2ccc(Cl)c(S(=O)(=O)N3CCCCCC3)c2)CC1,-4%,-3,-37,-17%,-3%[46.1 µM],17%
Cc1ccc(-c2nnc(N3CCN(C(=O)CN4C(=O)c5ccccc5C4=O)CC3)c3ccccc23)cc1,-3%,·,·,-16%,4%,2%
O=C(Cc1ccc(Br)cc1)N1CCCC1,-10%,6,16,28%,2%,4%
N=C1C(c2nc3ccccc3s2)=C(O)CN1Cc1ccco1,?,26*,67*,13%,?,18%
O=C(NCc1cccs1)c1cc(-c2ccc(O)cc2)on1,-7%,43*,86*,89%,·,·
O=C1CC(/C=C/c2ccccc2)=Nc2ccccc2N1,-29%,30*,58*,60%,·,·
COc1cc2c(ccc3cc(OC)c(OC)c(O)c32)cc1O,?,-5,4,-1%,·,·
O=C(Nc1ccccc1)C1=C(c2ccccc2)S(=O)(=O)CCS1(=O)=O,?,23*,45*,14µM*,2.8µM*,?
O=C(c1ccco1)N1CCN(c2ncnc3c(-c4ccccc4)nsc23)CC1,22µM*,17,48,5%,?,?
CC(=O)OC1C2C(OC(=O)Cc3ccccc3)C(C)CC2(OC(C)=O)C(=O)/C(C)=C/C2C(CC[C@@]13CO3)C2(C)C (some centres not stated),·,·,·,5%,·,·
Cc1cc(C)n(CC(O)COc2cccc(OCC(O)Cn3nc(C)cc3C)c2)n1 (configuration not stated),?,6,-11,?,18%,-11%

# Screening data: PubChem, National Center for Advancing Translational Sciences (NCATS)
